Among the data in PubChem BioAssay (NCI) are growth values, retold here.

Compounds without any hit were thinned out: in the full panel of roughly 83,000, 20% have a hit.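 Plates (96-well) were seeded with cells, treated with compound at one concentration, and incubated for 48 hours before percent growth was determined.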 A number with no mark means an inactive call. Active and inactive are the calls of the source. The calls were made as follows: active = growth percent below 10; inactive = the rest.

Among the test systems are NCI-H23 lung; NCI-H226 lung; NCI-H322M lung; HOP-62 NSCLC; NCI-H460 lung; HOP-92 NSCLC; NCI-H522 lung; A549/ATCC NSCLC; 786-0 renal; COLO 205 colon; DU-145 prostate; K-562 leukemia; MALME-3M melanoma; MDA-MB-231 breast; RXF 393 renal; SF-268 CNS; SF-295 CNS; SF-539 CNS; UACC-257 melanoma; M14 melanoma.
Common to all, as to experiment: NCI-60 one-dose screen, 48 h (100 = growth as untreated, 0 = no growth, -100 = all killed)
Holding throughout (conditions): 10 µM unless noted

As for `COC(=O)[C@]12CC[C@@H](C(=O)/C=C/c3cccnc3)[C@@H]1[C@H]1CC[C@@H]3[C@@]4(C)C/C(=C/c5cccnc5)C(=O)C(C)(C)[C@@H]4CC[C@@]3(C)[C@]1(C)CC2`, the growth was -48.3% (active) in the experiment on NCI-H23 lung; -44.4% (active) with NCI-H226 lung; -80.7% (active) with NCI-H322M lung; -85.6% (active) with HOP-62 NSCLC; -78.4% (active) with NCI-H460 lung; -79.9% (active) in the experiment with HOP-92 NSCLC. The growth is -59.7% (active) with NCI-H522 lung; -9.34% (active) in the experiment with A549/ATCC NSCLC; -92.3% (active) in the experiment on 786-0 renal; -45.1% (active) with COLO 205 colon; -67.8% (active) in the experiment on DU-145 prostate; -21.6% (active) with K-562 leukemia. Also, the growth with MALME-3M melanoma is -95.2% (active); in the experiment with MDA-MB-231 breast it was -81.3% (active); in the experiment with RXF 393 renal, -93.6% (active); with SF-268 CNS it was -80.8% (active); with SF-295 CNS, -98.5% (active); with SF-539 CNS, -96.5% (active). For the same molecule, the growth was -58.9% (active) with UACC-257 melanoma and -80.3% (active) in the experiment on M14 melanoma.
In the case of `N#C/C(=C\c1ccc(-c2ccc(Cl)cc2)o1)c1nc(-c2ccco2)cs1`, the growth in the experiment on NCI-H23 lung was 93.9%; with NCI-H226 lung, 89.3%; with NCI-H322M lung, 91.6%; in the experiment on HOP-62 NSCLC, 97.5%; with NCI-H460 lung, 96%; in the experiment with HOP-92 NSCLC, 85.8%. In addition, the growth was 90.6% in the experiment with NCI-H522 lung; 91.9% with A549/ATCC NSCLC; 104% in the experiment on 786-0 renal; 109% in the experiment on COLO 205 colon; 103% with DU-145 prostate; 94.4% in the experiment with K-562 leukemia. Besides, the growth in the experiment with MALME-3M melanoma was 99.9%; with MDA-MB-231 breast, 85.3%; in the experiment on RXF 393 renal it was 108%; in the experiment on SF-268 CNS, 101%; in the experiment with SF-295 CNS, 92.9%; with SF-539 CNS, 94.7%. Moreover, the growth in the experiment with UACC-257 melanoma is 104%; with M14 melanoma, 98.9%.
As to `O=C1/C(=C\C(Cl)=C/c2ccc([N+](=O)[O-])cc2)SC(=S)N1CCc1ccc(O)cc1`, the growth is -57.9% (active) with NCI-H23 lung; -63.3% (active) in the experiment with NCI-H226 lung; 2.21% (active) in the experiment with NCI-H322M lung; 12.9% in the experiment with HOP-62 NSCLC; 0.441% (active) in the experiment with NCI-H460 lung; -3.03% (active) in the experiment on HOP-92 NSCLC. In addition, the growth in the experiment with NCI-H522 lung is 0.0131% (active); in the experiment with A549/ATCC NSCLC, 3.64% (active); in the experiment on 786-0 renal, -46.4% (active); with COLO 205 colon, -43.8% (active); with DU-145 prostate, 5.69% (active); in the experiment on K-562 leukemia it was 6.62% (active). Also, the growth in the experiment with MALME-3M melanoma is -64.5% (active); in the experiment on MDA-MB-231 breast, 6.88% (active); in the experiment on RXF 393 renal, -72.5% (active); in the experiment with SF-268 CNS, 9.96% (active); in the experiment on SF-295 CNS, -31.4% (active); with SF-539 CNS, -75.4% (active). The growth in the experiment on UACC-257 melanoma was 4.06% (active); in the experiment with M14 melanoma, -27.5% (active).
For the molecule `N#CC1=C(N)Oc2ccc3ccccc3c2C1c1ccccc1` (stereo not given), the growth with NCI-H23 lung was 43.9%; with NCI-H226 lung, 51.6%; in the experiment on NCI-H322M lung, 62.1%; in the experiment on HOP-62 NSCLC, 39.7%; with NCI-H460 lung, 21.7%; in the experiment with HOP-92 NSCLC, 62.6%. The growth in the experiment with NCI-H522 lung was 34.7%; in the experiment on A549/ATCC NSCLC, 51%; in the experiment on 786-0 renal, 35.5%; in the experiment with COLO 205 colon it was 32.6%; in the experiment with DU-145 prostate, 51.2%; in the experiment with K-562 leukemia, 14.9%. The growth with MALME-3M melanoma was 42.3%; in the experiment on MDA-MB-231 breast, 47%; in the experiment with RXF 393 renal, 23.3%; in the experiment on SF-268 CNS, 52.2%; in the experiment with SF-295 CNS, 4.96% (active); with SF-539 CNS, 11.4%. Also, the growth in the experiment with UACC-257 melanoma was 61.7%; in the experiment on M14 melanoma, 13.6%.
For the molecule `Oc1cccc2ccc(N/N=C/c3cc(CN4CCCCC4)c(O)c4ncccc34)nc12`, the growth was -10.8% (active) in the experiment with NCI-H23 lung; -30% (active) in the experiment with NCI-H226 lung; 25.5% in the experiment with NCI-H322M lung; 1.83% (active) in the experiment on HOP-62 NSCLC; -40.3% (active) in the experiment with NCI-H460 lung; 36.9% with HOP-92 NSCLC. Further, the growth is -16% (active) in the experiment on NCI-H522 lung; -10.3% (active) with A549/ATCC NSCLC; 5.33% (active) in the experiment on 786-0 renal; 8.41% (active) with COLO 205 colon; 24.1% in the experiment on DU-145 prostate; 13.1% in the experiment on K-562 leukemia. Moreover, the growth is 19.1% in the experiment with MALME-3M melanoma; -4.71% (active) in the experiment on MDA-MB-231 breast; 9.94% (active) in the experiment with RXF 393 renal; 12.6% in the experiment on SF-268 CNS; -5.38% (active) in the experiment with SF-295 CNS; 4.73% (active) in the experiment with SF-539 CNS. Besides, the growth was 13.4% in the experiment on UACC-257 melanoma and -24.8% (active) in the experiment on M14 melanoma.
On to `O=C(O[C@@H]1Cc2c(O)cc(O)cc2O[C@@H]1c1cc(O)c(O)c(O)c1)c1cc(O)c2c(c1)OCO2`, for which the growth is 92.6% with NCI-H23 lung; 93% in the experiment with NCI-H226 lung; 107% with NCI-H322M lung; 98.5% in the experiment with HOP-62 NSCLC; 105% with NCI-H460 lung; 95.1% in the experiment on HOP-92 NSCLC. Also, the growth in the experiment with NCI-H522 lung was 83.3%; in the experiment with A549/ATCC NSCLC, 82.5%; in the experiment with 786-0 renal, 94.4%; in the experiment on COLO 205 colon, 104%; in the experiment with DU-145 prostate it was 99.7%; in the experiment with K-562 leukemia, 91%. The growth with MALME-3M melanoma is 108%; in the experiment on MDA-MB-231 breast, 101%; in the experiment with RXF 393 renal, 111%; in the experiment with SF-268 CNS, 97%; in the experiment with SF-295 CNS, 103%; with SF-539 CNS it was 108%. The growth in the experiment on UACC-257 melanoma is 83%; with M14 melanoma, 91.9%.
Turning to `Cn1nc(-c2ccccc2)c2c(-c3ccccc3)onc2c1=O`, the growth in the experiment with NCI-H23 lung is 48%; with NCI-H226 lung it was 62.1%; with NCI-H322M lung, 55.4%; in the experiment on HOP-62 NSCLC, 31%; in the experiment with NCI-H460 lung, 28.3%; with HOP-92 NSCLC, 43.9%. The growth with NCI-H522 lung was 10.6%; in the experiment on A549/ATCC NSCLC, 35.4%; in the experiment on 786-0 renal it was 49.7%; with COLO 205 colon, 15.2%; in the experiment with DU-145 prostate, 34.6%; in the experiment with K-562 leukemia it was 13%. Also, the growth in the experiment on MALME-3M melanoma was 62.9%; with MDA-MB-231 breast, 52%; in the experiment on RXF 393 renal, 23.8%; in the experiment on SF-268 CNS, 47%; with SF-295 CNS, 27.3%; in the experiment on SF-539 CNS, 2.75% (active). The growth in the experiment on UACC-257 melanoma was 49.2%; in the experiment on M14 melanoma, 42.3%.
`COc1ccc(/C=C(\C#N)c2cc3ccccc3n2S(C)(=O)=O)cc1`: the growth in the experiment on NCI-H23 lung was 89.8%; with NCI-H226 lung it was 89.7%; with NCI-H322M lung, 99.6%; in the experiment on HOP-62 NSCLC, 91.5%; in the experiment with NCI-H460 lung, 105%; with HOP-92 NSCLC it was 86.5%. Also, the growth with NCI-H522 lung is 73.5%; in the experiment with A549/ATCC NSCLC, 104%; in the experiment with 786-0 renal, 99.9%; in the experiment on COLO 205 colon, 111%; with DU-145 prostate it was 98.2%; with K-562 leukemia, 30.8%. Moreover, the growth in the experiment on MALME-3M melanoma is 66.5%; in the experiment on MDA-MB-231 breast, 85.4%; with RXF 393 renal, 78.1%; in the experiment on SF-268 CNS it was 88%; with SF-295 CNS, 71.6%; in the experiment with SF-539 CNS, 79.1%. Also, the growth in the experiment on UACC-257 melanoma was 90.2%; in the experiment with M14 melanoma, 56.1%.
